Among the data in PubChem BioAssay (EPA / NIEHS) are outcome and AC50 values, retold here.

“And” between values parts separate entries of the source, which are not always exact repeats. Equal values may be shown once. The source holds several records for some structures; these can differ, active in one and inactive in another. The source made the active and inactive calls. How the source made its calls: active means hit-call score of the fitted dose curve at least 0.9, where 1 is the maximum; inactive means score below 0.9.

Assay [1] can be described thus: IUF_NPC2c_oligodendrocyte_migration_120hr: Leibniz Research Institute for Environmental Medicine (IUF) 120-hour Neural Progenitor Cell Migration Assay for Oligodendrocyte Migration (NPC2c) (AID 2284297).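 Further: O4-positive oligodendrocyte migration distance divided by radial glia migration distance.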 The method in brief:
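Exposure runs 5 days from differentiation onset at 37C, seven concentrations plus solvent control, DMSO at most 0.1%, applied to primary hNPC spheres on laminin. After fixation, O4 immunostaining gives oligodendrocyte distance from the sphere core, relative to radial glia migration.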

A short description of assay [2]: IUF_NPC2a_radial_glia_migration_72hr: Leibniz Research Institute for Environmental Medicine (IUF) 72-hour Neural Progenitor Cell Migration Assay for Radial Glia Migration (NPC2a) (AID 2284299). The procedure, abridged:
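Radial glia migration (µm, sphere core edge to migration front, four directions averaged) from brightfield images at 72 h; hNPC spheres differentiating on PDL/laminin in N2 medium, compound exposure at 7 concentrations from plating.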

Assay [3] in a line: IUF_NPC2b_neuronal_migration_120hr: Leibniz Research Institute for Environmental Medicine (IUF) 120-hour Neural Progenitor Cell Migration Assay for Neuron Migration (NPC2b) (AID 2284300). The method in brief: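 TUBB3-positive neurons are imaged after 120 h of differentiation, and their mean distance from the sphere edge is normalised to radial glia migration. Single 0.3 mm fetal hNPC spheres on poly-D-lysine/laminin received 7 compound concentrations, ≤0.1% DMSO, refreshed at day 3.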

The nature of assay [4]: IUF_NPC3_neuronal_differentiation_120hr: Leibniz Research Institute for Environmental Medicine (IUF) 120-hour Neuronal Differentiation Assay (NPC3) (AID 2284301). The method in brief:
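Neuronal differentiation of primary human neural progenitors measured by high-content imaging: percent TUBB3+ of Hoechst+ nuclei within migrated area at 120 h, seven-point serial dilution plus solvent control, gain or loss relative to DMSO.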

Assay [5] can be described thus: IUF_NPC2a_radial_glia_migration_120hr: Leibniz Research Institute for Environmental Medicine (IUF) 120-hour Neural Progenitor Cell Migration Assay for Radial Glia Migration (NPC2a) (AID 2284298). The method in brief:
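Migration distance in um, sphere core edge to migration-area edge, derived by nuclei-density algorithm from Hoechst images after 120 h compound exposure. Primary hNPC spheres differentiated on poly-D-lysine/laminin in N2 medium, 37C; medium half-replaced day 3.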

Read-out in assay [6]: KRT18 (gene 3875)
The experiment in a line: BSK_BE3C_Keratin818: BioMAP Diversity Plus: BE3C Assay for Keratin 818 Biomarker Activity (AID 2284282). The following applies: primary human bronchial epithelial cells. The procedure, abridged: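 ELISA readout of Keratin 8/18 in human primary bronchial epithelial cultures after 24 h chemical exposure, DMSO baseline. Parallel SRB staining (0.1%, TCA-fixed, 560 nm) served as cytotoxicity check.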

Read-out in assay [7]: Matrix Metallopeptidase 9 (MMP9), MMP9 (gene 4318)
Briefly: BSK_BE3C_MMP9: BioMAP Diversity Plus: BE3C Assay for Matrix Metallopeptidase 9 (MMP9) Biomarker Activity (AID 2284283). The following applies: primary human bronchial epithelial cells. The method in brief: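 MMP9 is measured by ELISA after a 24 h compound exposure of primary human bronchial epithelial cultures. Parallel SRB staining gives overt cytotoxicity. Values fitted in the positive direction against DMSO.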

Read-out in assay [8]: Plasminogen activator inhibitor-1 (PAI1), SERPINE1 (gene 5054)
The experiment in a line: BSK_CASM3C_PAI1: BioMAP Diversity Plus: CASM3C Assay for Plasminogen activator inhibitor-1 (PAI1) Biomarker Activity (AID 2284284).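 Further: PAI-1 protein level measured by ELISA 24 h after dosing.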 The settings on record: primary human coronary artery smooth muscle cells.

Read-out in assay [9]: Monocyte Chemoattractant Protein-1 (MCP1), CCL2 (gene 6347)
The experiment in a line: BSK_hDFCGF_MCP1: BioMAP Diversity Plus: hDFCGF Assay for Monocyte Chemoattractant Protein-1 (MCP1) Biomarker Activity (AID 2284285). The following applies: primary human foreskin fibroblasts. The procedure, abridged:
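MCP-1 ELISA readout was taken 24 hours after dosing primary human dermal fibroblasts in the hDFCGF system, with DMSO as baseline. Parallel sulforhodamine B staining of total protein tracked overt cytotoxicity.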

Read-out in assay [10]: Vascular cell adhesion molecule 1 (VCAM1), VCAM1 (gene 7412)
The experiment in a line: BSK_IMphg_VCAM1: BioMAP Diversity Plus: IMphg Assay for Vascular cell adhesion molecule 1 (VCAM1) Biomarker Activity (AID 2284286). The following applies: primary human endothelial cells with macrophages. The method in brief: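 ELISA read-out of VCAM-1 on venular endothelial cell/macrophage co-cultures at 24 h post-treatment, with DMSO as baseline and positive-direction fitting. Parallel sulforhodamine B total-protein staining (560 nm) served as the overt cytotoxicity measure.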

Read-out in assay [11]: Intercellular Adhesion Molecule 1 (ICAM1), ICAM1 (gene 3383)
Briefly: BSK_hDFCGF_ICAM1: BioMAP Diversity Plus: hDFCGF Assay for Intercellular Adhesion Molecule 1 (ICAM1) Biomarker Activity (AID 2284287). The settings on record: primary human foreskin fibroblasts. The method in brief:
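ICAM-1 ELISA readout 24 h after dosing, DMSO as baseline, in human dermal foreskin fibroblast cultures. Cytotoxicity checked in parallel wells by SRB staining (0.1% SRB, 10% TCA fixation, 560 nm).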

Read-out in assay [12]: CD40, CD40 (gene 958)
Briefly: BSK_IMphg_CD40: BioMAP Diversity Plus: IMphg Assay for CD40 Biomarker Activity (AID 2284288). The following applies: primary human endothelial cells with macrophages. The procedure, abridged: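 ELISA read-out of cell-surface CD40 at 24 h in human venular endothelial cell/macrophage co-cultures. Activity fitted in the positive direction against DMSO; parallel SRB staining (560 nm) gauges overt cytotoxicity.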

Read-out in assay [13]: TIMP metallopeptidase inhibitor 2 (TIMP2), TIMP2 (gene 7077)
The experiment in a line: BSK_hDFCGF_TIMP2: BioMAP Diversity Plus: hDFCGF Assay for TIMP metallopeptidase inhibitor 2 (TIMP2) Biomarker Activity (AID 2284289). The following applies: primary human foreskin fibroblasts. The procedure, abridged: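 Primary human foreskin fibroblasts in the hDFCGF system, dosed for 24 h; TIMP-2 level measured by ELISA, fitted in the positive direction against DMSO; cytotoxicity checked in parallel by sulforhodamine B total protein staining.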

Read-out in assay [14]: Interleukin-1 alpha (IL1a), IL1A (gene 3552)
Briefly: BSK_IMphg_IL1a: BioMAP Diversity Plus: IMphg Assay for Interleukin-1 alpha (IL1a) Biomarker Activity (AID 2284290). The following applies: primary human endothelial cells with macrophages. The procedure, abridged: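 IL-1α is quantified by ELISA at 24 h in the endothelial/macrophage IMphg co-culture, with gain of signal fitted relative to DMSO. Parallel SRB total-protein staining flags overt toxicity.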

Read-out in assay [15]: E-selectin (Homo sapiens) (UniProt P16581)
The experiment in a line: BSK_IMphg_ESelectin: BioMAP Diversity Plus: IMphg Assay for Eselectin Biomarker Activity (AID 2284291). The following applies: primary human endothelial cells with macrophages. The method in brief:
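Analysed against DMSO baseline in the positive fitting direction, this endpoint is an ELISA read of E-selectin. It comes from human venular endothelial cells co-cultured with macrophages, sampled 24 h post-dose.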

The nature of assay [16]: BSK_IMphg_SRB: Viability Assessment in the BioMAP Diversity Plus: IMphg Assay (AID 2284292).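 Further: measured one day after compound addition.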 The settings on record: primary human endothelial cells with macrophages. The method in brief:
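SRB viability endpoint: cultures of human endothelial cells plus macrophages fixed with 10% TCA, stained with 0.1% SRB, read at 560 nm 24 h post-dosing. Only gain-of-signal fitted, relative to DMSO.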

Read-out in assay [17]: Macrophage colony-stimulating factor (MCSF), CSF1 (gene 1435)
Briefly: BSK_IMphg_MCSF: BioMAP Diversity Plus: IMphg Assay for Macrophage colony-stimulating factor (MCSF) Biomarker Activity (AID 2284293). The following applies: primary human endothelial cells with macrophages. The method in brief: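 M-CSF was measured by ELISA in human venular endothelial cell/macrophage co-cultures dosed for 24 hours. Sulforhodamine B staining of parallel cultures assessed cytotoxicity; data fitted against DMSO baseline.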

Read-out in assay [18]: Interleukin-10 (IL10), IL10 (gene 3586)
Briefly: BSK_IMphg_IL10: BioMAP Diversity Plus: IMphg Assay for Interleukin-10 (IL10) Biomarker Activity (AID 2284294). The following applies: primary human endothelial cells with macrophages. The method in brief: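 IL-10 read by ELISA after 24 h chemical exposure of primary human venular endothelial cell/macrophage cocultures, with DMSO as baseline. Parallel SRB staining (560 nm) gauged overt cytotoxicity.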

A short description of assay [19]: BSK_IMphg_SRB.Mphg: Macrophage Viability Assessment in the BioMAP Diversity Plus: IMphg Assay (AID 2284295). The settings on record: primary human endothelial cells with macrophages. The procedure, abridged:
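Cytotoxicity read-out: parallel cultures fixed with 10% TCA, stained with 0.1% sulforhodamine B, read at 560 nm. System combines venular endothelium and macrophages; sampled 24 h post-dosing, fitted positively relative to DMSO control.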

Read-out in assay [20]: Thrombomodulin, THBD (gene 7056)
The experiment in a line: BSK_LPS_Thrombomodulin: BioMAP Diversity Plus: LPS Assay for Thrombomodulin Biomarker Activity (AID 2284296). The settings on record: primary human HUVEC with PBMC. The method in brief:
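Thrombomodulin on the surface of LPS-activated endothelial/PBMC co-cultures was quantified by ELISA at 24 hours post-dosing, with DMSO as baseline. Parallel SRB total-protein staining flagged overt cytotoxicity.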

Sequence of E-selectin (Homo sapiens) (P16581 whole entry, looked up): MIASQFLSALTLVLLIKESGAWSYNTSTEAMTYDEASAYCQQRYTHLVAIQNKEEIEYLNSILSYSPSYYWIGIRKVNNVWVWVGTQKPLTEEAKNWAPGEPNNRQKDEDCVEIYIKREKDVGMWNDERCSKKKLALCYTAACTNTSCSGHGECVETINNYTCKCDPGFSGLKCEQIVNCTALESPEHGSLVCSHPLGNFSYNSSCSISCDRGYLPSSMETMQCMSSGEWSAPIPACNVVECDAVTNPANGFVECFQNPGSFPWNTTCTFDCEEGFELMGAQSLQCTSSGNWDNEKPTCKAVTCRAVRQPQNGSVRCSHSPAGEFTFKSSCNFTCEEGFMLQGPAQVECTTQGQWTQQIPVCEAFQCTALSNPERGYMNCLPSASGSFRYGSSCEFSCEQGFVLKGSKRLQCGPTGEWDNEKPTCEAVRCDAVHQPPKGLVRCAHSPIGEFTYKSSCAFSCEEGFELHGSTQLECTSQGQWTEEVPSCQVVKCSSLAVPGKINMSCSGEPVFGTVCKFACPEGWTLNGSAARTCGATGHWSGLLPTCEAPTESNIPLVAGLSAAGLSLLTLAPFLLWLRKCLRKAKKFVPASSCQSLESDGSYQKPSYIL

On to `CC(C)(C)C(O)(CCc1ccc(Cl)cc1)Cn1cncn1` (configuration not stated), for which the outcome in assay [1], in [2], in [3] and in [4] was inactive.
Turning to `CC(C)COC(=O)c1ccccc1C(=O)OCC(C)C`, the outcome in [1], in assay [5], in [2], in assay [3] and in assay [4] was inactive.
Consider `OCCOCCO`, for which the molecule was classed as inactive in assay [1], in assay [5], in [2], in [3] and in assay [4].
Take `[O-][Cl+]O`: the molecule was called inactive in assay [1], in assay [5], in assay [2], in assay [3] and in assay [4].
As for `O=P(OCCCl)(OCCCl)OCCCl`, the outcome in assay [1], in [5], in assay [2], in [3] and in assay [4] was inactive.
The AC50 is the concentration giving half of the maximal activity seen. For the molecule `CCCCOC(=O)c1ccccc1C(=O)OCc1ccccc1`, the result in assay [1], in assay [5], in assay [3] and in [4] was inactive. Besides, the AC50 in assay [2] is 18.5 µM (active).
With `CNC(=O)Oc1cccc2c1OC(C)(C)C2`, the outcome in assay [1], in assay [5], in assay [2], in assay [3] and in assay [4] was inactive.
In the case of `CCNS(=O)(=O)C(F)(F)C(F)(F)C(F)(F)C(F)(F)C(F)(F)C(F)(F)C(F)(F)C(F)(F)F`, the AC50 in [6] is 21.5 µM (active) and 21.8 µM (active); in [7], 30 µM (active) and 18.5 µM (active); in assay [9] it was 49.3 µM (active) and 46.9 µM (active); in assay [10], 48 µM (active) and 49.6 µM (active); in assay [11] it was 42.5 µM (active) and 48.4 µM (active); in assay [12], 26.6 µM (active). The AC50 is 30 µM (active) and 46.5 µM (active) in assay [13]; 10.8 µM (active) and 30 µM (active) in assay [15]; 30 µM (active) in [19]; 54.5 µM (active) in assay [20]. The outcome in [8], in assay [12], in assay [14], in [16], in [17] and in [18] was inactive. Moreover, the outcome in [19] and in assay [20] was inactive.
As to `COP(=S)(OC)SCN1C(=O)c2ccccc2C1=O`, the molecule was called inactive in assay [1], in [5], in assay [2], in assay [3] and in [4].
For the molecule `CCC[CH2][Sn]([Cl])([CH2]CCC)[CH2]CCC`, the AC50 is 0.325 µM (active) in assay [1]; 0.37 µM (active) in [5]; 0.386 µM (active) in assay [2]; 0.319 µM (active) in [3]; 0.284 µM (active) in assay [4].
As to `COC(=O)Nc1nc2ccccc2[nH]1`, the outcome in [1], in [3] and in assay [4] was inactive. Also, the concentration at half-maximal activity (AC50) is 11.3 µM (active) in assay [5] and 8.09 µM (active) in assay [2].
